Consider 19 compounds from PubChem BioAssay (NCI).

Compounds without any hit were thinned out: in the full panel of roughly 79,000, 15% have a hit. A number with no mark means an inactive call. Calls of active or inactive are those of the source. Rule as the data show it: active = growth inhibition above about 70%; inactive = the rest.

A short description of assay [1]: NCI Yeast Anticancer Drug Screen. Data for the rad50 strain (AID 155).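 Also: 0% = growth of vehicle-only cultures of the same strain.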 As to conditions: S. cerevisiae rad50 strain growth inhibition, stronger effect = higher value; at 50.0 µM unless noted. Put shortly:
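Readout: growth inhibition relative to vehicle-treated cultures. Compound exposure was carried out in a genetically defined yeast strain deficient in DNA damage repair.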

The nature of assay [2]: NCI Yeast Anticancer Drug Screen. Data for the mec2-1 strain (AID 157). Conditions: S. cerevisiae mec2-1 strain, stronger effect = higher value; at 50.0 µM unless noted. Put shortly: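 mec2-1 yeast strain, carrying an alteration in DNA damage repair or cell cycle control, was exposed to compounds; growth inhibition was measured relative to vehicle-treated controls.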
Assay [3] can be described thus: NCI Yeast Anticancer Drug Screen. Data for the sgs1 mgt1 strain (AID 161).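 Also: 0% = growth of cultures given vehicle only.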 Conditions: S. cerevisiae sgs1 mgt1 strain, stronger effect = higher value; at 50.0 µM unless noted. Put shortly:
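Growth of a repair-deficient yeast mutant was monitored after compound treatment and expressed as inhibition relative to vehicle-treated cultures.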

Assay [4] can be described thus: NCI Yeast Anticancer Drug Screen. Data for the cln2 rad14 strain (AID 165).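 Also: 0% = growth equal to vehicle treated cultures.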 As to conditions: S. cerevisiae cln2 rad14 strain, stronger effect = higher value; at 50.0 µM unless noted. The method in brief: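 Yeast carrying cln2 and rad14 alterations (cell cycle control and DNA damage repair) were exposed to compounds. Growth inhibition was measured against vehicle-treated controls.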

Assay [5] can be described thus: NCI Yeast Anticancer Drug Screen. Data for the bub3 strain (AID 167). As to conditions: S. cerevisiae bub3 mutant strain, stronger effect = higher value; at 50.0 µM unless noted. Put shortly: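 Readout: yeast growth inhibition, expressed relative to vehicle-only wells. The test organism is a mutant strain from a panel with lesions in DNA repair or checkpoint genes.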
Assay [6] in a line: NCI Yeast Anticancer Drug Screen. Data for the mlh1 rad18 strain (AID 175). As to conditions: S. cerevisiae mlh1 rad18 strain growth inhibition, stronger effect = higher value; at 50.0 µM unless noted. The method in brief: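 Growth inhibition of the yeast strain was measured after compound exposure and expressed relative to vehicle-treated controls. The strain carries defined defects in DNA damage repair.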

Turning to `Cc1no[n+]([O-])c1/C=N/NS(=O)(=O)c1ccccc1`, the growth inhibition was 2.25% in assay [1]; -17.6% in assay [2]; -12.9% in assay [3]; -6.05% in assay [4]; -2.7% in assay [5]; -23.1% in assay [6].

Turning to `CC(O)CNC1=CC(=O)C(=O)c2ccccc21` (centres undefined), the growth inhibition in assay [1] was -13.3%; in assay [2], -26.1%; in assay [3], 4.8%; in assay [4], 4.3%; in assay [5] it was 20.4%; in assay [6], -20.6%.

For `O=C1c2ccccc2C(=O)N1CCS(=O)(=O)O`, the growth inhibition in assay [1] is 8.65%; in assay [2], 18.1%; in assay [3], 14.2%; in assay [4] it was -7.55%; in assay [5], 10.2%; in assay [6], 9.9%.

Consider `COc1ccc(CCNC(=O)[C@H]2CCCC[C@@H]2CCO)cc1OC`, for which the growth inhibition in assay [1] was 15.5%; in assay [2] it was 10.6%; in assay [3], -46.9%; in assay [4], 3.25%; in assay [5] it was -42.8%; in assay [6], -9%.

Consider `CCCCOC(=O)NC(Nc1ccc(S(N)(=O)=O)cc1)(C(F)(F)F)C(F)(F)F`, for which the growth inhibition in assay [1] is 5.95%; in assay [2] it was 7.9%; in assay [3], 2.95%; in assay [4], -1.4%; in assay [5] it was 12.1%; in assay [6], 18.3%.

For `CC12Nc3ccccc3N1C(=O)c1ccccc12` (centres undefined), the growth inhibition in assay [1] is 15.7%; in assay [2], 6.15%; in assay [3], -34.8%; in assay [4] it was 1.95%; in assay [5], -1%; in assay [6] it was -0.5%.

Regarding `COc1ccc(C2c3cc(OC)c(OC)cc3C(Cc3ccc([N+](=O)[O-])cc3)C2c2ccc([N+](=O)[O-])cc2)cc1OC` (centres undefined), the growth inhibition in assay [1] is 10.7%; in assay [2], 19.8%; in assay [3], -4.15%; in assay [4], 16.1%; in assay [5], 23.2%; in assay [6], 6.55%.

`Cc1ccc(C)c(NS(=O)(=O)c2ccc(Cl)cc2)c1`: the growth inhibition in assay [1] is 98.9% (active); in assay [2] it was 99.2% (active); in assay [3], 99.1% (active); in assay [4] it was 99.3% (active); in assay [5], 98.8% (active); in assay [6] it was 99.2% (active).

As for `COc1cc2c(cc1OC)C(=O)c1nccc3ccc(OC)c(c13)O2`, the growth inhibition is -0.35% in assay [1]; 17.1% in assay [2]; 23.3% in assay [3]; 4.75% in assay [4]; 16.6% in assay [5]; 16.6% in assay [6].

With `CCN(CC)CCOC(=O)c1ccc(NC(=O)OCCOCCOC(=O)Nc2ccc(C(=O)OCCN(CC)CC)cc2)cc1`, the growth inhibition in assay [1] is -1.8%; in assay [2] it was -4.3%; in assay [3], 9.25%; in assay [4], -1.1%; in assay [5], -3.1%; in assay [6], 14.7%.

`COc1cc(/C=C/C(=O)O)ccc1O`: the growth inhibition in assay [1] is -6.1%; in assay [2] it was -17.1%; in assay [3] it was 16.1%; in assay [4], -48%; in assay [5], -12.3%; in assay [6], 17.6%.

As for `C=Nc1ccc(Nc2ccccc2)cc1`, the growth inhibition was 5.7% in assay [1]; -5.2% in assay [2]; -2.4% in assay [3]; -3.25% in assay [4]; -1.6% in assay [5]; 3.3% in assay [6].

As for `CC(=O)Cc1cc(-c2cc(CC(C)=O)nc(N)n2)nc(N)n1`, the growth inhibition in assay [1] is 1.85%; in assay [2], 13.3%; in assay [3] it was 12.7%; in assay [4], 15.2%; in assay [5], 1%; in assay [6] it was 20.4%.

As for `COc1ccc(C(=O)/C=C/c2ccc(OCC#N)cc2)cc1OC`, the growth inhibition in assay [1] was -39.5%; in assay [2] it was -61.4%; in assay [3], -38.5%; in assay [4] it was -30.2%; in assay [5] it was -33%; in assay [6] it was -54.1%.

As to `CCN(CC)CCCNc1ncnc2c1C(c1ccccc1)c1ccccc1-2` (centres undefined), the growth inhibition is 8.5% in assay [1]; -14.7% in assay [2]; 1.7% in assay [3]; 6% in assay [4]; -4.85% in assay [5]; -6.9% in assay [6].

On to `COc1ccc2nc3cc(Cl)ccc3c(SCC(=O)Nc3ccccc3-c3ccccc3NC(=O)CSc3c4ccc(Cl)cc4nc4ccc(OC)cc34)c2c1`, for which the growth inhibition is -0.1% in assay [1]; -2.9% in assay [2]; -3.05% in assay [3]; 22.9% in assay [4]; 2.5% in assay [5]; 7.8% in assay [6].

Take `ClC1=C(Cl)C(Cl)(Cl)c2c3c(c4c(c21)C(Cl)(Cl)C(Cl)=C4Cl)C(Cl)(Cl)C(Cl)=C3Cl`: the growth inhibition in assay [1] is -0.6%; in assay [2], 17.1%; in assay [3], 5.15%; in assay [4] it was -53.8%; in assay [5], 9.1%; in assay [6], 7.45%.

Turning to `CC(C)(C)OC(=O)NCC(=O)NC1C/C(=N\O)c2sccc21` (centres undefined), the growth inhibition is 17.4% in assay [1]; 5.8% in assay [2]; 11.3% in assay [3]; 15.6% in assay [4]; -5.35% in assay [5]; 39.5% in assay [6].

`Cc1ccc(C2=Nc3cc(C)c(Cl)cc3S(=O)(=O)NN2)cc1`: the growth inhibition in assay [1] was -29.1%; in assay [2] it was -24.9%; in assay [3], -48.8%; in assay [4], -5.2%; in assay [5], -18.5%; in assay [6], -26.8%.
